PubChem BioAssay

Tested on: Chordin-like protein 2 (CHRDL2)
Experiment: compounds binding chordin-like 2 – biochemical, small-molecule microarray, 635 nm fluorescence, primary screen (AID 1126);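 note: printed compound slides probed with Chrdl2 protein at 4 µg/mL for 1 h at 4 C; score merges 667 nm emission intensity with signal to noise over three replicate slides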
Settings: fluorescence 635 nm, higher = more signal

Row | SMILES | composite z-score
1 | [N-]=[N+]=NCc1ccccc1[C@H]1OC(c2ccc(OCCCO)cc2)=N[C@@]1(Cc1ccccc1)C(=O)NCC(O)CO (stereo not given in full) | -0.609
2 | NC(=O)NCC#Cc1ccc2c(c1)[C@]1(C(=O)N2)[C@H](c2ccccc2OCCO)N2[C@H](c3ccccc3)[C@H](c3ccccc3)OC(=O)[C@H]2[C@@H]1C(=O)N1CCCCCCC1 | 1.05
3 | CC(C)(C)OC(=O)CC[C@@]1(C(N)=O)N=C(c2ccc(OCCCO)cc2)O[C@@H]1c1ccccc1N=[N+]=[N-] | -0.409
4 | C=CCC(OC(C)=O)[C@@H]1[C@@H](N(Cc2ccc(-c3cccc(C(F)(F)F)c3)o2)C(=O)Cc2ccc(OC)cc2)c2cc(OCCCO)ccc2N1C(=O)Cc1ccc(OC)cc1 (stereo not given in full) | 0.292
5 | CCOC(=O)C1=CC[C@@H](c2cccc(Cl)c2)N(S(=O)(=O)c2ccc(C)cc2)[C@H]1c1ccc(C#N)cc1 | -0.0727
6 | Cc1ccc(F)cc1S(=O)(=O)N[C@@H]1CCN(Cc2ccc(C(F)(F)F)cc2)C1 | 0.509
7 | C/C=C/[C@H](CCn1cc([C@H](O)c2ccccc2)nn1)[Si](C)(C)c1ccc(OC)cc1 | -0.4
8 | COCC1C2CC[C@H]3C(OCc4ccc(F)cc4C(F)(F)F)OC[C@]4(C)[C@H]3C2=C(CN4C(=O)OC(C)(C)C)[C@H](C)C1COC (stereo not given in full) | -1.12
9 | C=C(/C(=C/C[C@@H](OC(=O)c1ccncc1)c1ccc(CO)o1)c1cc(C(=O)OC)ccc1OC)C(C)C | 0.737
10 | O=C1O[C@@H](c2ccccc2)[C@@H](c2ccccc2)N2[C@@H](c3ccc(O)cc3)[C@]3(C(=O)Nc4ccccc43)[C@@H](C(=O)N3CCCCCCC3)[C@H]12 | 1.11
